Experimental findings from PubChem BioAssay are described below.

A number with no mark means an inactive call. For some of these results: Potency and affinity values are given separately. Calls of active or inactive are those of the source. Unless noted, no rule for the calls is given here.

Experiment [1] is described as follows: antimalarial activity against Dd2 strain (AID 2302;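 active = growth inhibition above 50% at the single 2 µM test dose, taken to imply half-maximal potency below 2 µM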;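 also: 0% = DMSO untreated growth and 100% = chloroquine plus artemisinin killed control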). Particulars: P. falciparum Dd2 in RBCs, LDH growth readout, 72 h; at 2 µM; stronger effect = higher value.
The nature of experiment [2]: HepG2 cytotoxicity, primary screen, cytotoxicity control for P. falciparum antimalarial project, cell-based, ATP luminescence (AID 2303;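 active = inhibition above 50%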;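 also: 0% = DMSO wells and 100% = digitonin-killed cells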). The note with it: HepG2 viability, 24-48 h, at 10 µM, stronger effect = higher value.
Experiment [3] has as its target L-lactate dehydrogenase (Plasmodium falciparum (isolate CDC / Honduras)) (UniProt Q27743). The experiment can be described thus: PfLDH activity inhibition – cell lysate, 3D7 strain, counter-screen for P. falciparum growth inhibition project (AID 2304).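 Also: 0% = vehicle and 100% = reference inhibitor.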 The note with it: P. falciparum 3D7 crude extract, LDH APAD/NBT absorbance; at 2 µM; stronger effect = higher value.
Experiment [4] can be described thus: inhibition of 3D7 malaria parasite growth – strain 3D7 (AID 2306).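 Also: 0% = DMSO wells and 100% = chloroquine plus artemisinin control wells.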 The note with it: P. falciparum 3D7 erythrocytic growth, LDH absorbance, 72 h; at 2 µM; stronger effect = higher value.
Experiment [5] deals with Calcium-dependent protein kinase 1 (Plasmodium falciparum (isolate 3D7)) (UniProt P62344). Briefly: PfCDPK1 kinase inhibitors, biochemical, TCAMS library (AID 1159585; cut-off not given, nearly all actives have IC50 up to about 0.98 µM;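 also: inhibitors leave more ATP so luminescence rises with inhibition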). Particulars: recombinant PfCDPK1, Kinase-Glo ATP depletion luminescence. A general note: Kinase-Glo reads ATP consumption through a luciferase reaction.
The target in experiment [6] is Plasmodium falciparum protein kinase 6 (PK6, PF3D7_1337100) (UniProt Q8IDW1). The experiment can be described thus: PfPK6 kinase inhibitors, biochemical, TCAMS library (AID 1159586). The note with it: recombinant PfPK6, Kinase-Glo ATP depletion luminescence.
For experiment [7], the target named is Protein kinase 7 (PK7), Plasmodium falciparum 3D7 (PF3D7_0213400) (UniProt Q7YTF7). Briefly: inhibition of Plasmodium PK7 catalytic activity – biochemical, TCAMS antimalarial set, Kinase-Glo luminescence (AID 1159587). Particulars: recombinant PfPK7, Kinase-Glo ATP depletion luminescence.
Experiment [8] deals with Calcium-dependent protein kinase 4 (Plasmodium falciparum (isolate 3D7)) (UniProt Q8IBS5). The experiment can be described thus: PfCDPK4 kinase inhibitors, biochemical, TCAMS library (AID 1159588; cut-off not given, nearly all actives have IC50 up to about 0.91 µM). Particulars: recombinant PfCDPK4, Kinase-Glo ATP depletion luminescence.

In general, inhibition refers to the relative decrease from the control value, in per cent.

Chain of Plasmodium falciparum protein kinase 6 (PK6, PF3D7_1337100) (Q8IDW1 1-305): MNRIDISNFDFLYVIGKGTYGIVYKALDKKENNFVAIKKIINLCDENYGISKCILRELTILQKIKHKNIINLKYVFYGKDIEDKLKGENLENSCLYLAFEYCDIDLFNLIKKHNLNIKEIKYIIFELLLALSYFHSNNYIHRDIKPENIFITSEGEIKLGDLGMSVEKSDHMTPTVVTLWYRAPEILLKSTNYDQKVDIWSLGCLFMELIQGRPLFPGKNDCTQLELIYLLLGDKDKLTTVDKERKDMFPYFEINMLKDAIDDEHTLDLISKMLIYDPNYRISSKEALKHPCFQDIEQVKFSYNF
Chain of Calcium-dependent protein kinase 1 (Plasmodium falciparum (isolate 3D7)) (P62344 whole entry, looked up): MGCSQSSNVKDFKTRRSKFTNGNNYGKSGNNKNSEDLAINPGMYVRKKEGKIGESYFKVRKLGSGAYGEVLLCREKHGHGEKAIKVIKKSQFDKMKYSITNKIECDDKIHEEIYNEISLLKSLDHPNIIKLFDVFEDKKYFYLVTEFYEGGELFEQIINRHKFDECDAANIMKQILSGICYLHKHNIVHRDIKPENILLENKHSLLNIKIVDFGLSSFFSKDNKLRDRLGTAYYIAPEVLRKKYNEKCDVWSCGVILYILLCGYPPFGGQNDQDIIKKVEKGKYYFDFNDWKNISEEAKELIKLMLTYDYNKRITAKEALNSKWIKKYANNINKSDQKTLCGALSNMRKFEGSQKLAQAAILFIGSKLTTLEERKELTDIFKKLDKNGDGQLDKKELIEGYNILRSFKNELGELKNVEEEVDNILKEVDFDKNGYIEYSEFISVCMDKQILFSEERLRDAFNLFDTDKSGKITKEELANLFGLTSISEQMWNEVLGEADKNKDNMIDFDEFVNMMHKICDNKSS
Chain of L-lactate dehydrogenase (Plasmodium falciparum (isolate CDC / Honduras)) (Q27743 whole entry, looked up): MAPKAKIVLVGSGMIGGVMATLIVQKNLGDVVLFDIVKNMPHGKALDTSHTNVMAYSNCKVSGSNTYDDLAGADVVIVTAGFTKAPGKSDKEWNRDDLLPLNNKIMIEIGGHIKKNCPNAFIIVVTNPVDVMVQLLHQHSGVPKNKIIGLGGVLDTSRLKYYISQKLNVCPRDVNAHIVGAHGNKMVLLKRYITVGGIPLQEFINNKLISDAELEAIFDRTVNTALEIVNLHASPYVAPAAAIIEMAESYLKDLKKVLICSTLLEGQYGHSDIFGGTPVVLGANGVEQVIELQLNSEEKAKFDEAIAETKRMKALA
Chain of Protein kinase 7 (PK7), Plasmodium falciparum 3D7 (PF3D7_0213400) (Q7YTF7 1-343): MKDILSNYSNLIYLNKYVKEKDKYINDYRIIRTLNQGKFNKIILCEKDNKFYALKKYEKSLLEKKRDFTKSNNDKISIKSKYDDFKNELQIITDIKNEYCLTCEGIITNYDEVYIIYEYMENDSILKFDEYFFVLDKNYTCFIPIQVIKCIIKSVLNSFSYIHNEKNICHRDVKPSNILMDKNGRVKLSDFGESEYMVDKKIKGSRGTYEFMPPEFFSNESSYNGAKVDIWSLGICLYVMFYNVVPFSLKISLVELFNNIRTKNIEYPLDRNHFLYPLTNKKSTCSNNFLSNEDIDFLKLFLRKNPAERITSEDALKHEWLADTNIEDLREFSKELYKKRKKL
Chain of Calcium-dependent protein kinase 4 (Plasmodium falciparum (isolate 3D7)) (Q8IBS5 whole entry, looked up): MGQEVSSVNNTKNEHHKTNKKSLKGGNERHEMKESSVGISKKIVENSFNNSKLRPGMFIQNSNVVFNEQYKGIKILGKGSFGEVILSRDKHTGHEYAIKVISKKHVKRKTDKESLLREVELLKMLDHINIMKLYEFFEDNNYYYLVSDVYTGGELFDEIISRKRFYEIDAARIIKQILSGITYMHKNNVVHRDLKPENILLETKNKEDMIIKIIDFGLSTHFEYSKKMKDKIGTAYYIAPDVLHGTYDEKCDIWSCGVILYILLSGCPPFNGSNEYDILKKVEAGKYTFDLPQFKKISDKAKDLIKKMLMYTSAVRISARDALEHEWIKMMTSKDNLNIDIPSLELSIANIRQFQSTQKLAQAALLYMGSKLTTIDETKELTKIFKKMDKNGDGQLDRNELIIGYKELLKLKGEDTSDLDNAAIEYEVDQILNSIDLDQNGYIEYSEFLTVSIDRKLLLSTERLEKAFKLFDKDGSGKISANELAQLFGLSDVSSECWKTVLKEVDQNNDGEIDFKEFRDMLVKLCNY

Consider `N#Cc1ccc2c(c1)CCN(CCC1CCC(NC(=O)c3cc4ccc(Br)cc4[nH]3)CC1)C2` (stereo not given), for which the growth inhibition in experiment [1] was 17%; in experiment [4], 103% (active). In addition, the inhibition in experiment [2] is 12%; in experiment [3], -13%. Also, the outcome in experiment [5], in experiment [6], in experiment [7] and in experiment [8] was inactive.
In the case of `O=[N+]([O-])c1cccc(CNC2CCN(Cc3ccc(C(F)(F)F)cc3)CC2)c1`, the growth inhibition in experiment [1] was 28%; in experiment [4] it was 99% (active). The inhibition was 0% in experiment [2] and 1% in experiment [3]. For the same compound, the outcome in experiment [5], in experiment [6], in experiment [7] and in experiment [8] was inactive.
Consider `CN1CCCN(Cc2cccc(-c3ccc(NC(=O)c4cccc(C#N)c4)cc3)c2)CC1`, for which the figures for the growth inhibition in experiment [1] and in experiment [4] were 96% (active) and 102% (active), respectively. Moreover, the figures for the inhibition in experiment [2] and in experiment [3] were 27% and -6%, respectively. For the same compound, the result in experiment [5], in experiment [6], in experiment [7] and in experiment [8] was inactive.
`O=C(NCC1CCC(C(=O)NCc2cccc(C(F)(F)F)c2)CC1)c1ccc(O)c(-c2ccc(Cl)c(Cl)c2)c1` (stereo not given): the growth inhibition was 41% in experiment [1] and 98% (active) in experiment [4]. In addition, the results for the inhibition in experiment [2] and in experiment [3] were 5% and 0%, respectively. Moreover, the outcome in experiment [5], in experiment [6], in experiment [7] and in experiment [8] was inactive.
In the case of `Cc1ccc2nc(C)n(C3CCN(C(=O)Cc4ccccc4C)CC3)c2c1`, the growth inhibition in experiment [1] and in experiment [4] was 100% (active) throughout. The inhibition in experiment [2] was 2%; in experiment [3] it was 1%. Also, the outcome in experiment [5], in experiment [6], in experiment [7] and in experiment [8] was inactive.
`COc1ccc2c(NN=Cc3cccc(F)c3)cc(C)nc2c1`: the growth inhibition in experiment [1] is 100% (active); in experiment [4] it was 101% (active). The inhibition is 17% in experiment [2] and -4% in experiment [3]. Besides, the result in experiment [5], in experiment [6], in experiment [7] and in experiment [8] was inactive.
For the compound `CCCC(C)NC(=O)[C@H](CC1CCCCC1)NC(=O)c1ccc(O)c(-c2cccc(C(F)(F)F)c2)c1` (stereo not given in full), the growth inhibition is 98% (active) in experiment [1] and 100% (active) in experiment [4]. In addition, the inhibition in experiment [2] was -5%; in experiment [3], 5%. The outcome in experiment [5], in experiment [6], in experiment [7] and in experiment [8] was inactive.
Regarding `COc1cc(-c2[nH]c(-c3ccc(OCCN(C)C)cc3)cc2-c2ccncc2)ccc1Cl`, the growth inhibition in experiment [1] is 33%; in experiment [4], 93% (active). Further, the results for the inhibition in experiment [2] and in experiment [3] were 3% and 1%, respectively. Further, the outcome in experiment [5], in experiment [6], in experiment [7] and in experiment [8] was inactive.
Take `CCNc1cc(C(=O)N[C@@H](Cc2ccccc2)[C@H](O)CN[C@H]2CCc3ccccc32)cc(N2CCCC2=O)c1`: the growth inhibition was 99% (active) in experiment [1] and 98% (active) in experiment [4]. The inhibition is 8% in experiment [2] and 3% in experiment [3]. The result in experiment [5], in experiment [6], in experiment [7] and in experiment [8] was inactive.
In the case of `C[C@H](Cc1ccc(OCCCCCCOc2ccc(C[C@@H](C)NC(=O)[C@H](O)c3cccc(Cl)c3)cc2)cc1)NC[C@H](O)c1cccc(Cl)c1`, the growth inhibition in experiment [1] and in experiment [4] was 99% (active) in each case. Moreover, the inhibition in experiment [2] is 39%; in experiment [3], -3%. In addition, the outcome in experiment [5], in experiment [6], in experiment [7] and in experiment [8] was inactive.
With `CCCN(CCC)CCCOc1ccc(C(=O)c2c(-c3ccc(OCCCN(CCC)CCC)cc3)oc3ccc(Cl)cc23)cc1`, the growth inhibition in experiment [1] is 95% (active); in experiment [4], 96% (active). Also, the results for the inhibition in experiment [2] and in experiment [3] were 100% (active) and -8%, respectively. Also, the result in experiment [5], in experiment [6], in experiment [7] and in experiment [8] was inactive.
`CN1CCN(CC(=O)Nc2cccc(-c3cccc(-c4nc5ccc(F)cc5[nH]4)c3)c2)CC1`: the growth inhibition in experiment [1] was 98% (active); in experiment [4], 100% (active). The inhibition is 16% in experiment [2] and 6% in experiment [3]. The outcome in experiment [5], in experiment [6], in experiment [7] and in experiment [8] was inactive.
With `COc1cc2nc(N3CCC(C(N)=O)CC3)nc(NCc3ccccc3)c2cc1OC`, the growth inhibition in experiment [1] was 23%; in experiment [4], 100% (active). Also, the inhibition is 23% in experiment [2] and -7% in experiment [3]. For the same compound, the outcome in experiment [5], in experiment [6], in experiment [7] and in experiment [8] was inactive.
As to `O=C(C1CCCC1)N1CCOC(CCN2CCC(c3ccccc3)CC2)(c2ccc(Cl)c(Cl)c2)C1` (stereo not given), the values for the growth inhibition in experiment [1] and in experiment [4] were 77% (active) and 88% (active), respectively. For the same compound, the inhibition was 16% in experiment [2] and 0% in experiment [3]. In addition, the result in experiment [5], in experiment [6], in experiment [7] and in experiment [8] was inactive.
Turning to `O=C(Nc1ccc(-c2ccccc2)cc1)Nc1cccc(Cn2ncc(N3CCNCC3)c(Cl)c2=O)c1`, the growth inhibition in experiment [1] was 59% (active); in experiment [4], 100% (active). The results for the inhibition in experiment [2] and in experiment [3] were 30% and 5%, respectively. For the same compound, the result in experiment [5], in experiment [6], in experiment [7] and in experiment [8] was inactive.
On to `O=C(Nc1cc(=O)[nH]c2nc(-c3ccccc3)nn12)C1CCCCC1`, for which the values for the growth inhibition in experiment [1] and in experiment [4] were 89% (active) and 86% (active), respectively. The inhibition in experiment [2] was -9%; in experiment [3] it was -4%. The result in experiment [5], in experiment [6], in experiment [7] and in experiment [8] was inactive.
`COc1ccc2nccc([C@@H](O)CN3CCC(NC(=O)c4nc(Cl)c(Cl)c(N)c4Cl)CC3)c2c1`: the growth inhibition in experiment [1] was 17%; in experiment [4], 87% (active). The inhibition was 16% in experiment [2] and 2% in experiment [3]. In addition, the outcome in experiment [5], in experiment [6], in experiment [7] and in experiment [8] was inactive.
Take `Cc1nc2nc(N)nc(N)c2c(C)c1Cc1cccc(C(N)=O)c1`: the growth inhibition is -1% in experiment [1] and 91% (active) in experiment [4]. Moreover, the inhibition was 59% (active) in experiment [2] and 5% in experiment [3]. The outcome in experiment [5], in experiment [6], in experiment [7] and in experiment [8] was inactive.
As to `COc1ccc(Nc2nc(N)c3cc(OC)c(OC)cc3n2)cc1OC`, the growth inhibition in experiment [1] is 5%; in experiment [4], 99% (active). Moreover, the inhibition in experiment [2] is -4%; in experiment [3], -7%. Moreover, the result in experiment [5], in experiment [6], in experiment [7] and in experiment [8] was inactive.
On to `CCc1ccccc1N=C1c2c(cccc2[N+](=O)[O-])C(=O)C1C(C)=O` (stereo not given), for which the growth inhibition in experiment [1] was 96% (active); in experiment [4] it was 99% (active). Also, the inhibition in experiment [2] is -6%; in experiment [3], 4%. In addition, the result in experiment [5], in experiment [6], in experiment [7] and in experiment [8] was inactive.
